Test [1] can be described thus: AP1 Signaling Pathway (AID 357; active = well fitted curve in either direction with a large enough effect, not every such curve was filed as active;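 also: ME-180 reporter cells stimulated with EGF at its EC50 level; % is scaled to controls: 0 for no effect and ±100 for the full control effect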). Particulars: ME-180 (cervical carcinoma) AP-1-bla reporter, EGF-induced, beta-lactamase ratio, 5 h; at 17.2 µM (top of the series) unless noted. A digest of the protocol:
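Read-out was the 460nm/530nm emission ratio (excitation 405nm) after CCF4 loading for 2.5 hours at room temperature. Cells carried an AP-1-driven beta-lactamase reporter, were stimulated with EC50 EGF plus compound for 5 hours, and AC50 values came from titrations.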

Test [2] is described as follows: NFAT Signaling Pathway (AID 444; active = well fitted curve in either direction with a large enough effect, not every such curve was filed as active;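 also: carbachol stimulus at about its EC50 of 1 µM final; % is scaled to controls: 0 for no effect and ±100 for the full control effect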). To be noted: Jurkat NFAT-bla M1, carbachol, beta-lactamase ratio, 5 h; at 17.2 µM (top of the series) unless noted. Put shortly:
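Jurkat cells carrying an NFAT-driven β-lactamase reporter and co-transfected muscarinic M1 receptor were treated with compound plus carbachol (1 uM final, an EC50 level) for 5 h at 37 °C. CCF4 loading followed for 1 h at RT; 460/530 nm ratio gave %activity.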

Test [3] in a line: Stat Signaling Pathway (AID 446; active = well fitted curve in either direction with a large enough effect, not every such curve was filed as active;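 also: ME-180 cervical cancer cells given 40 pM IL-6 alongside compound; SIE-controlled beta-lactamase reporter measured as 460/530 nm FRET emission ratio; % is scaled to controls: 0 for no effect and ±100 for the full control effect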). A digest of the protocol:
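FRET read-out (405 nm excitation, 460/530 nm emission) of a beta-lactamase reporter under a STAT-inducible element in ME-180 cervical carcinoma cells. Cells with compound receive 40 pM IL-6 for 5 h. Values are normalised to AC90 stimulation and AC90 JAK-inhibitor controls.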

The target in test [4] is Cytochrome P450 1A2 (Homo sapiens) (UniProt P05177). In words: p450-cyp1a2 (AID 410; calls by dose curve). A digest of the protocol: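 O-Demethylation of luciferin 6' methyl ether by human CYP1A2 is monitored as luciferase luminescence. Substrate sits at Km (100uM); enzyme is 20nM. Values are scaled to 57 uM furafylline as maximal inhibition.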
Chain of Cytochrome P450 1A2 (Homo sapiens) (P05177 whole entry, looked up): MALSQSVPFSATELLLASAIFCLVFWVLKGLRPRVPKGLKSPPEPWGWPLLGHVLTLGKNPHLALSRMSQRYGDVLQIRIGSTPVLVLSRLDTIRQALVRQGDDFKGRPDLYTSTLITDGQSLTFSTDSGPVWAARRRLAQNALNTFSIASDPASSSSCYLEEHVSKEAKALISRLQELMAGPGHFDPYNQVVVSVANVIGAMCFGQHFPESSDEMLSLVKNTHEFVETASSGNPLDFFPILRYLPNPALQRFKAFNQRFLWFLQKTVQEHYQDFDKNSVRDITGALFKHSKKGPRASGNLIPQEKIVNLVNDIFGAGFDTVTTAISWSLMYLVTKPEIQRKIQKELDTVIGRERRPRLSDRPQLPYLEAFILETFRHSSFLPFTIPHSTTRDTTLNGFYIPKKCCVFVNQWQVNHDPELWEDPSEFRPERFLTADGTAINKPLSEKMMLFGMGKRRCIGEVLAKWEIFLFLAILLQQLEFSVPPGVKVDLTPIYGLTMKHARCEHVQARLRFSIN
Test [5] deals with 3',5'-cyclic-AMP phosphodiesterase 4B (Homo sapiens) (UniProt Q07343). As to the kind of experiment: qHTS Assay for Inhibitors of PDE-IV (AID 607; active = well fitted activation curve with a large enough effect in the main read-out, with a control signal flat, not every such curve was filed as active; also: % of control where 0% means no effect). Put shortly: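 Cell-based read-out of cAMP via a modified cyclic nucleotide-gated channel and membrane potential dye (535/590 nm) in HEK293 cells expressing PDE4 endogenously. Compounds tested up to 22.9 uM final; 100 uM RO 20-1724 reference.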
Chain of 3',5'-cyclic-AMP phosphodiesterase 4B (Homo sapiens) (Q07343 whole entry, looked up): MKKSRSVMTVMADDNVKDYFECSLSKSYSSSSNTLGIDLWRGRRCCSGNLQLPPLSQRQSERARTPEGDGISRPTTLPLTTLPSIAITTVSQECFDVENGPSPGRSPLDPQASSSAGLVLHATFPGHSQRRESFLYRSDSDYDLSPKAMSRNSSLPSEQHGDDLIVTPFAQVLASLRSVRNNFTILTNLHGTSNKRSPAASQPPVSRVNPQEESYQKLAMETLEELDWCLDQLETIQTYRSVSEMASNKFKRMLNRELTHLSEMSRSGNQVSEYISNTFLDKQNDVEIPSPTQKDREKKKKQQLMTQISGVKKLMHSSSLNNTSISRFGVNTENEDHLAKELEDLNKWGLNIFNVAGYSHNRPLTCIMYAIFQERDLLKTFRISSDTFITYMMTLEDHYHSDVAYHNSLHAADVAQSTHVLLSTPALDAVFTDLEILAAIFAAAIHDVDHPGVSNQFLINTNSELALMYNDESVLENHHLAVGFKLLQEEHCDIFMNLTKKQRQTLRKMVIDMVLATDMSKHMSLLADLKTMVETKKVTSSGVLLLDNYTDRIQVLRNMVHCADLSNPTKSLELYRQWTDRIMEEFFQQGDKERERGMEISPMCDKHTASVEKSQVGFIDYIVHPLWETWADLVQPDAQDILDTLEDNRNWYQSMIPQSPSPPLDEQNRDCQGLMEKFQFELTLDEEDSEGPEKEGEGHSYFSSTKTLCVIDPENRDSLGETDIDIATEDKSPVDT
Background: qHTS replaces the single test concentration by a dilution series.

For test [6], the target named is Guanine nucleotide-binding protein G(i) subunit alpha-1 (Homo sapiens) (UniProt P63096). In words: qHTS Assay for Inhibitors of RGS12 GoLoco Motif Activity (Green Fluorophore) (AID 879).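 Also: 0% = labeled peptide with Gαi1 and full inhibition = labeled peptide alone without protein; negative values mean loss of peptide binding seen as reduced polarization.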 A digest of the protocol: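 A drop in FITC polarization marked displacement of the FITC-tagged RGS12 GoLoco peptide (10 nM) from Gαi1 (50 nM). Compounds were incubated 10 min at room temperature in Tris pH 7.5 buffer containing 150 mM NaCl, 0.1 mM GDP and 0.05% NP40; unlabeled peptide titration served as control.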
Chain of Guanine nucleotide-binding protein G(i) subunit alpha-1 (Homo sapiens) (P63096 whole entry, looked up): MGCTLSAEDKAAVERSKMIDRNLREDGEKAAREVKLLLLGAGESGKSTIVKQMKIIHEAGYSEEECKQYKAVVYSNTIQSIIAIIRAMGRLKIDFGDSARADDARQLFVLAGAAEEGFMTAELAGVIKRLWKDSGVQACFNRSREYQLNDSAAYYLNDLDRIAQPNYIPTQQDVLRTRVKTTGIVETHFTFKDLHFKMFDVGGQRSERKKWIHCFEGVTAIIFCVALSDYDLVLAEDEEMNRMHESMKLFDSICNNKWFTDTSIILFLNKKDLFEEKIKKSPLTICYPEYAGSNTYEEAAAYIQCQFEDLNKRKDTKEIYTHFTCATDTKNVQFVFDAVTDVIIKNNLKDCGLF

Test [7] is described as follows: qHTS Assay for Identification of Small Molecule Antagonists for Thrombopoietin (TPO) Signaling Pathway (AID 918). Also: potency is read from the fitted curve at half-maximal effect; nearly all actives have a fitted effect of over 60% in size. To be noted: TPO-dependent cell signaling reporter, antagonist mode. A digest of the protocol:
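Inhibitors of TPO signaling are sought by stimulating IL-3-starved murine Ba/F3 cells (human TPO receptor, Glycoprotein IIb-driven luciferase) with TPO at its EC50 of 26 pM alongside compound. After 24 hrs at 37 C, reporter luminescence is measured.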

Test [8] deals with Muscarinic acetylcholine receptor M1 (Rattus norvegicus) (UniProt P08482). As to the kind of experiment: qHTS Assay for Antagonists of Acetylcholine Muscarinic M1 Receptor: Kinetic Measurement of Intracellular Calcium Response (AID 943). Also: nearly all actives have a fitted effect of over 75% in size. Also: potency is read from the fitted curve at half-maximal effect.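 As to activity change, negative = inhibition: Fluo-4 calcium signal as peak divided by basal fluorescence over 4 min.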 A digest of the protocol:
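Antagonism is measured as inhibition of the carbachol-evoked calcium rise in CHO cells transfected with rat M1. Cells are dye-loaded, exposed to compound for 10 min, then stimulated with 100 nM carbachol (EC80).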

Test [9] shares this target. In words: qHTS Assay for Antagonists of Acetylcholine Muscarinic M1 Receptor: Measurement of IP-One Response (AID 944). Also: nearly all actives have a fitted effect of over 75% in size. Put shortly: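 Antagonist mode with rat M1 receptor transfected into CHO cells. Compound is added first for 10 min, carbachol at its EC80 follows for 30 min, and lysis reagents then allow TR-FRET detection of accumulated IP1.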
The target in test [10] is Pyruvate kinase (Leishmania mexicana) (UniProt Q27686). In words: qHTS Validation Assay for Inhibitors of Leishmania Mexicana Pyruvate Kinase (AID 945).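 Also: 0% = DMSO only neutral control wells.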 Put shortly:
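The enzyme is a highly purified E451W mutant of LmPYK used at 0.2 nM. It converts 0.5 mM PEP and 0.1 mM ADP over 1 h at room temperature; product ATP is quantified by luciferase luminescence relative to DMSO controls.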

Test [11] deals with Pyruvate kinase PKM (Homo sapiens) (UniProt P14618). As to the kind of experiment: qHTS Assay for Activators of Human Muscle Pyruvate Kinase (AID 954; active = well fitted curve in the direction sought with a large enough effect, not every such curve was filed as active;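 also: 0% = uninhibited enzyme and -100% = no enzyme or full thiadiazolimine inhibition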). A digest of the protocol:
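ATP production by PKM2 detected via luciferase luminescence after 1 h room-temperature reaction (0.1 nM enzyme, PEP at Km 0.5 mM, ADP 0.1 mM, pH 7.2 imidazole buffer). Inhibition scaled to no-enzyme control; activation referenced to 0.3 nM enzyme wells.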

For test [12], the target named is Alpha-galactosidase (Coffea arabica) (UniProt Q42656). As to the kind of experiment: Counterscreen for Glucocerebrosidase Inhibitors: qHTS Assay for Coffee Bean alpha-Galactosidase at pH 4.5 (AID 957).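 Also: plate controls were enzyme alone for no effect and no enzyme for full effect.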 Put shortly:
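Enzyme is added first (2 nM final), then compounds titrated from 0.7 nM to 77 uM, then 80 uM 4-methylumbelliferyl alpha-D-galactopyranoside; after 20 min at room temperature a pH 10 NaOH/glycine stop precedes fluorescence reading at 365/440 nm.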
(In general: Counterscreens check selectivity or assay interference.)

For test [13], the target named is Alpha-galactosidase A (Homo sapiens) (UniProt P06280). As to the kind of experiment: Counterscreen for Glucocerebrosidase Inhibitors: qHTS Assay for Human alpha-Galactosidase at pH 4.5 (AID 992). Also: 0% is about no effect. A digest of the protocol: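 Fluorogenic 1536-well qHTS at pH 4.5 (citrate, Tween-20): 2 nM enzyme, 80 uM 4-MU-alpha-galactoside, 20 min room temperature, NaOH/glycine stop. Titration 0.7 nM to 77 uM, data normalized to no-enzyme and full-activity controls, Hill-fitted AC50.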
Chain of Alpha-galactosidase A (Homo sapiens) (P06280 whole entry, looked up): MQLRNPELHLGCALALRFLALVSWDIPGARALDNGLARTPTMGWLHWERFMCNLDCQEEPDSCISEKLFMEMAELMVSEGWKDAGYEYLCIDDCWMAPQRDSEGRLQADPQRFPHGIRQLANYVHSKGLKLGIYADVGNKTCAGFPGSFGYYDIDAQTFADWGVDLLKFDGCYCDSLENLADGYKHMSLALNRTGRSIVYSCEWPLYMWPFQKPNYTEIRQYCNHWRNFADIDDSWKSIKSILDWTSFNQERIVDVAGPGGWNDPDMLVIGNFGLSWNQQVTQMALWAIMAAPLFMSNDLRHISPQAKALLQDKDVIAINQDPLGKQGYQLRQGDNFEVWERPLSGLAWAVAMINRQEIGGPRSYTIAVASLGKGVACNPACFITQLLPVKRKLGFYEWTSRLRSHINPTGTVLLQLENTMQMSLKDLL

The target in test [14] is alpha-glucosidase (Oryza sativa, rice) (UniProt Q653V4). In words: Counterscreen for Glucocerebrosidase Inhibitors: qHTS Assay for Rice alpha-Glucosidase at pH 5.0 (AID 997).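 Also: 0% = full activity with enzyme and -100% = basal without enzyme.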 A digest of the protocol:
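Endpoint fluorogenic assay at pH 5.0: compounds (0.7 nM to 77 uM) titrated against 4 nM rice enzyme and 400 uM 4-MU-alpha-glucoside for 20 min at room temperature; NaOH/glycine stop, read ex 365/em 440 nm, Hill-fitted AC50.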

For test [15], the target named is Alpha-galactosidase (Coffea arabica) (UniProt Q42656). In words: Counterscreen for Glucocerebrosidase Inhibitors: qHTS Assay for Coffee Bean alpha-Galactosidase at pH 5.9 (AID 998).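 Also: plate controls were uninhibited enzyme for no effect and no-enzyme basal signal for full effect.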 A digest of the protocol: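 In 50 mM citric acid pH 5.9 with 0.005% Tween-20, coffee bean enzyme hydrolyses 80 uM 4-MU alpha-D-galactopyranoside over 20 min at RT. Activity is normalized to controls; AC50 comes from Hill-modelled concentration-response data.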
Chain of Alpha-galactosidase (Coffea arabica) (Q42656 whole entry, looked up): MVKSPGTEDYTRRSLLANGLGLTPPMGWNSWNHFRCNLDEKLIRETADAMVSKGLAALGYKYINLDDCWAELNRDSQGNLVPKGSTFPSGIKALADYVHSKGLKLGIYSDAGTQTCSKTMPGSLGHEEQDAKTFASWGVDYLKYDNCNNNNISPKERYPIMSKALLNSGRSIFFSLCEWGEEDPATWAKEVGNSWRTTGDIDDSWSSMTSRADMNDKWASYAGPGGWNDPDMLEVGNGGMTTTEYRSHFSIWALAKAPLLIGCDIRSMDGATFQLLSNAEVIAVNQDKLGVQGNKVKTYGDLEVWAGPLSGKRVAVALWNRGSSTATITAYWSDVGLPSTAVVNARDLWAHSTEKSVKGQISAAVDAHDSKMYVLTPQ

Test [16] addresses Glucocorticoid receptor (Homo sapiens) (UniProt P04150). In words: GR-GFP Redistribution (AID 450;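 active = compounds whose dose series gives a full or clear partial fitted curve of increased nuclear translocation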; also: potency is read from the fitted curve at half-maximal effect). Particulars: U2OS GR-GFP nuclear translocation, laser cytometry, 2 h.
The target in test [17] is Mitogen-activated protein kinase 10 (Mus musculus) (UniProt Q61831). In words: JNK3 AlphaScreen Assay (AID 530; active = well fitted curve in either direction with a large enough effect, not every such curve was filed as active;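 also: kinase came from lysate of stimulated human HepG2 cells; signal reports phosphorylation of biotinylated GST-cJun 1-79 at Ser73 with 10 µM ATP; % is scaled to controls: 0 for no effect and ±100 for the full control effect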). Put shortly:
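Phosphorylation of biotinylated GST-cJun(1-79) at Ser73 is measured by AlphaScreen proximity luminescence. Enzyme is JNK3 in HepG2 lysates activated with interleukin-1beta and tumor necrosis factor alpha; ATP is 10 uM final.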
(Bead proximity is the source of the signal in Alpha formats.)

In test [18] the target is Cytochrome P450 3A4 (Homo sapiens) (UniProt P08684). In words: qHTS Assay for Activators of Cytochrome P450 3A4 (AID 885). Also: nearly all actives have a fitted effect of over 65% in size. Put shortly:
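Luminescent readout of luciferin formed from 25 uM Luciferin-PPXE (KM level) by 20 nM CYP3A4 in 200 mM KPO4, with 60 min NADPH-driven reaction at room temperature after 10 min compound exposure. Ketoconazole (57 uM) defined 100% inhibition.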

A short description of test [19]: qHTS Assay for Identification of Small Molecule Antagonists for NFkB Signaling Pathway (AID 895; active = well fitted inhibition curve with a large enough effect in the signal ratio, with a control signal flat, not every such curve was filed as active; the % refers to the signal ratio; also: potency is read from the fitted curve at half-maximal effect). Put shortly: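 NFkB-bla ME-180 cervical carcinoma cells with beta-lactamase reporter under NFkB response element; compounds added, then TNF alpha at 10 pM final (EC50), 5 h at 37 C. LiveBLAzer substrate 2 h, room temperature; emission 460/530 nm at 405 nm excitation.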

The nature of test [20]: qHTS Assay for Identification of Small Molecule Agonists for Thrombopoietin (TPO) Signaling Pathway (AID 917). Also: % is scaled to controls: 0 for no effect and ±100 for the full control effect. Put shortly:
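Stimulation at the TPO EC50 (26 pM final) was used to detect activators. Ba/F3 mouse cells bearing human TPO receptor and a luciferase reporter under the Glycoprotein IIb promoter were exposed to compounds for 24 hrs at 37 C.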

The target in test [21] is Cytochrome P450 2C9 (Homo sapiens) (UniProt P11712). As to the kind of experiment: qHTS Assay for Inhibitors and Substrates of Cytochrome P450 2C9 (AID 883). Also: % is scaled to controls: 0 for no effect and ±100 for the full control effect; nearly all actives have a fitted effect of over 60% in size. A digest of the protocol: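 Human CYP2C9 (10nM) hydroxylated Luciferin-H (100uM, at its KM) to luciferin in 25mM KPO4. Compound was preincubated 10 min at 37C, then NADPH regeneration started a 60 min reaction at 37C. Luminescence was read after detection reagent, normalized to 57uM sulphaphenazole.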

The target of test [22] is Cytochrome P450 2C19 (Homo sapiens) (UniProt P33261). In words: qHTS Assay for Inhibitors and Substrates of Cytochrome P450 2C19 (AID 899). Also: potency is read from the fitted curve at half-maximal effect; nearly all actives have a fitted effect of over 60% in size. A digest of the protocol: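 Human CYP2C19 (5nM) with Luciferin-H EGE at 10uM (its KM) in 50mM KPO4 was preincubated with compound for 10 min at 37C. NADPH regeneration started a 60 min 37C reaction. Luciferin was read by luminescence, normalized to 57uM ketoconazole.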

The target in test [23] is Glucocorticoid receptor (Homo sapiens) (UniProt P04150). In words: GR-EFC Redistribution (AID 451; calls by dose curve; also: potency is read from the fitted curve at half-maximal effect). To be noted: CHO-K1 GR-EFC translocation, beta-gal luminescence, 2 h. A digest of the protocol:
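CHO-K1 cells stably expressing nuclear-localized β-gal enzyme acceptor and GR fused C-terminally to the enzyme donor fragment; ligand-driven nuclear translocation restores β-gal by complementation. Compounds titrated up to 46 uM final, 2 h at 37 °C; luminescence read.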

A number with no mark means an inactive call. Inconclusive results are not listed. Active and inactive are the calls of the source. Unless noted, calls follow the shape of the dose curve; as a rule, active = well fitted curve in the direction sought with a large enough effect; inconclusive = small, poorly fitted or top-dose-only effect, or another doubt; inactive = no such curve, though single readings can be large; an effect the other way counts as inactive or inconclusive.

Chain of Pyruvate kinase PKM (Homo sapiens) (P14618 whole entry, looked up): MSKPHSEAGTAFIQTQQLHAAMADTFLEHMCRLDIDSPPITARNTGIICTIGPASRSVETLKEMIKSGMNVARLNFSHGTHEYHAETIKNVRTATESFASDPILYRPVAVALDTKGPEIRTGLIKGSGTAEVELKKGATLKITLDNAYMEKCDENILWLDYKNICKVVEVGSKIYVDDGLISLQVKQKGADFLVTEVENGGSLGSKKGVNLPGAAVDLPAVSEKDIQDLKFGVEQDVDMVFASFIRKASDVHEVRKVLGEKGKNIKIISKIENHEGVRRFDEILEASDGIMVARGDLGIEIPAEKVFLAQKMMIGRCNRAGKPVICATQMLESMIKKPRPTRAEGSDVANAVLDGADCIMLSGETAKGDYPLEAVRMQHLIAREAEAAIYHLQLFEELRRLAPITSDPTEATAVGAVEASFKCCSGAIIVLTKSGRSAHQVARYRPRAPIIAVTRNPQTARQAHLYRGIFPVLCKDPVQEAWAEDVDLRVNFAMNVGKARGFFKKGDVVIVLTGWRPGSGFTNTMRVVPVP
Chain of Glucocorticoid receptor (Homo sapiens) (P04150 whole entry, looked up, the tested form may be a part): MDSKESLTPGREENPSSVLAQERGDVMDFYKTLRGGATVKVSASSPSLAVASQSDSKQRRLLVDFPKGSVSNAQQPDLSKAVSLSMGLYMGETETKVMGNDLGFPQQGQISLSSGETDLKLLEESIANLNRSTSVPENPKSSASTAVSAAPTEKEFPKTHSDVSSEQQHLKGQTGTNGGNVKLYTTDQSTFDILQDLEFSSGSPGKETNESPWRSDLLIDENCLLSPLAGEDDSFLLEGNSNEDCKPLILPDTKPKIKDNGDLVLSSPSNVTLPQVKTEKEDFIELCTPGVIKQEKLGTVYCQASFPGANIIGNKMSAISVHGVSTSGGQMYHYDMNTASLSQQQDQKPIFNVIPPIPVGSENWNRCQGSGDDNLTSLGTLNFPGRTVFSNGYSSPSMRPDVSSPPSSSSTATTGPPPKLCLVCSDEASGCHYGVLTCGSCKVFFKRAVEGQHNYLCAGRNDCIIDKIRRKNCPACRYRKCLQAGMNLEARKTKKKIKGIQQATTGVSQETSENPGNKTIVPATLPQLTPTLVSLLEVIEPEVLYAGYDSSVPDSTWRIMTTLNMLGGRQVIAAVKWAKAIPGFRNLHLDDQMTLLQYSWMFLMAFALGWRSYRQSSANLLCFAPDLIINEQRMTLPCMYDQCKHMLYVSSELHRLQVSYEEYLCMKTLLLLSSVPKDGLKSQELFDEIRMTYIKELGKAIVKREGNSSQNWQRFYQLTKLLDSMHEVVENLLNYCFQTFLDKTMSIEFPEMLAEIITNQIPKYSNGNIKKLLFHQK
Chain of Muscarinic acetylcholine receptor M1 (Rattus norvegicus) (P08482 whole entry, looked up): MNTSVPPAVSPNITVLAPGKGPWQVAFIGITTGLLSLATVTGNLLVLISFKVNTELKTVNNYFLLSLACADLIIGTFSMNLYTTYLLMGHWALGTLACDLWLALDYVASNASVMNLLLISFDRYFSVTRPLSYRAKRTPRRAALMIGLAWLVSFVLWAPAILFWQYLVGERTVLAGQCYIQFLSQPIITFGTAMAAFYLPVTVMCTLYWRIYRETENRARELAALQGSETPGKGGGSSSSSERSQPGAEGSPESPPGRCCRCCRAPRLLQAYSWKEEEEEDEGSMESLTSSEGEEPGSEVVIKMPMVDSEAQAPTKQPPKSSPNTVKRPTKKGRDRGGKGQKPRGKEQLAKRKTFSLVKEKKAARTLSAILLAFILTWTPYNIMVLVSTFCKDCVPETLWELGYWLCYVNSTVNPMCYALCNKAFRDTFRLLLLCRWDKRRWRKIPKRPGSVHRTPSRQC
Chain of Pyruvate kinase (Leishmania mexicana) (Q27686 2-499 E452W): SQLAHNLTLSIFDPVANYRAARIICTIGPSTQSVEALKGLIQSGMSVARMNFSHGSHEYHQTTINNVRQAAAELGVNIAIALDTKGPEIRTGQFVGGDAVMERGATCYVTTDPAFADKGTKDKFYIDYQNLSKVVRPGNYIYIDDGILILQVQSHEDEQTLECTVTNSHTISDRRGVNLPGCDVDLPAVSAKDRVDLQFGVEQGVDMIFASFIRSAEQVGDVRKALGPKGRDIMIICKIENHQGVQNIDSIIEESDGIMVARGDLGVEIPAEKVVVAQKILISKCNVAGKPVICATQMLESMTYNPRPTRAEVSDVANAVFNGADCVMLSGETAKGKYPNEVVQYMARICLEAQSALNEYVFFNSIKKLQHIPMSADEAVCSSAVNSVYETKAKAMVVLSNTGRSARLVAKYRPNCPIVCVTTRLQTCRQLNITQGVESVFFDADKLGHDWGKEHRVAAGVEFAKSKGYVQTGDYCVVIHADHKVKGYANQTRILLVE

For the compound `CCCCSP1(=S)NCCCO1` (centres undefined), the activity change, negative = inhibition was 2.22% in test [1] and 1.86% in test [2]. Further, the compound was called inactive in [3].
With `N[C@@H]1CCc2cc(O)c(O)cc2C1`, the activity change, negative = inhibition was -9.85% [at 38 µM] in test [1] and -2.09% [at 38 µM] in test [2]. In addition, the Potency entry in test [4], in test [6], in test [8], in test [9] and in test [10] was “inactive” throughout. For the same compound, the compound was classed as inactive in [3], in test [5], in test [11], in test [12], in [13] and in test [14]. In addition, the compound was called inactive in test [15]. Also, the Potency in test [7] is 10 µM (active).
With `C=CCN1C[C@@H](C)N([C@H](c2ccc(C(=O)N(CC)CC)cc2)c2cccc(OC)c2)C[C@H]1C`, the activity change, negative = inhibition in test [1] was -9.21% [at 38 µM]. Further, the Potency result in test [4], in test [6], in test [18] and in test [10] was “inactive” in each case. Moreover, the Potency was above 46 µM in [16], 5.01 µM (active) in test [19] and 14.1 µM (active) in test [8]. The outcome in test [17], in test [5], in test [20], in test [11], in test [12] and in test [13] was inactive. The outcome in test [14] and in [15] was inactive.
In the case of `COc1ccccc1-n1c(O)c(C=NCCCn2ccnc2)c(=O)[nH]c1=O`, the activity change, negative = inhibition in test [1] is 6.21%; in test [2], 10.5%. Also, the compound was classed as inactive in [3].
Turning to `O=C(CCCN1CCC2(CC1)C(=O)N(CCc1ccc(N=C=S)cc1)CN2c1ccccc1)c1ccc(F)cc1`, the activity change, negative = inhibition in test [1] was -2.99% [at 38 µM]. Moreover, the Potency result in test [4] and in test [21] was “inactive” in each case. The result in test [3], in test [17] and in test [5] was inactive. For the same compound, the Potency in test [16] is above 46 µM; in [22], 3.16 µM (active).
In the case of `CCN1C[C@]2(C)CC[C@@H](O)[C@]34[C@@H]5CC6[C@@H](OC)C[C@@](O)([C@H]5[C@@H]6O)[C@@H](C[C@@H]23)[C@H]14`, the activity change, negative = inhibition was 5.54% [at 38 µM] in test [1] and 6.29% [at 38 µM] in test [2]. The Potency result in [4], in test [6], in test [19], in test [8], in test [9] and in test [10] was “inactive” each time. Moreover, the outcome in test [3], in test [5], in test [20], in test [11], in test [12] and in test [13] was inactive. Further, the result in [14] and in test [15] was inactive. The Potency in test [16] and in test [23] was above 46 µM throughout.
As for `C[N+]1(C)[C@@H]2CC(OC(=O)[C@@H](CO)c3ccccc3)C[C@@H]1[C@H]1O[C@H]12` (some centres undefined), the activity change, negative = inhibition in test [1] was 0.541% [at 7.69 µM]; in test [4], -22.8% [at 11.4 µM]; in [17], 0.144% [at 11.4 µM]. For the same compound, in test [3], the outcome was inactive. For the same compound, the figures for the Potency in test [16] and in test [23] were above 46 µM and above 9.22 µM, respectively.

Values taken from PubChem BioAssay (NCATS).
